Among the data in PubChem BioAssay (EPA / NIEHS) are outcome and AC50 values, retold here.

Structures are written as SMILES. The source made the active and inactive calls. Rule for the calls: active = hit-call score of the fitted dose curve at least 0.9, where 1 is the maximum; inactive = score below 0.9.

Test [1] can be described thus: ATG_GLI_CIS: Attagene CIS-FACTORIAL HepG2 Assay for human Zinc Finger Protein GLI1 (AID 2282945). Particulars: HepG2, Attagene cis-factorial reporter mRNA, GLI element; actives raise or lower the signal. An outline of the steps:
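HepG2 cells transiently transfected with cis-promoter multiplexed reporter units report endogenous transcription factor activity. After 24 h chemical exposure, reporter mRNA was quantified by RT-PCR, 6-FAM labelling, HpaI digestion and capillary electrophoresis, with bidirectional fitting against DMSO.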

The target of test [2] is Bile acid receptor (Homo sapiens) (UniProt Q96RI1). Nature of the test: ATG_IR1_CIS: Attagene CIS-FACTORIAL HepG2 Assay for human Nuclear Receptor Subfamily 1 Group H Member 4 (NR1H4), IR1 submotif (AID 2282946). Conditions: IR1 reporter transcription, actives raise or lower the signal. In short, it runs like this:
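Readout: reporter transcript levels by RT-PCR with fluorescent capillary electrophoresis, from HepG2 cells transiently transfected with multiplexed cis-regulated reporters and dosed 24 h. Gain- or loss-of-signal fitted versus DMSO negative control.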

The nature of test [3]: ATG_ISRE_CIS: Attagene CIS-FACTORIAL HepG2 Assay for human Interferon Regulatory Factor 1 (IRF1) binding to an Interferon-Stimulated Response Element (ISRE) (AID 2282948). Particulars: HepG2 ISRE cis-reporter (Attagene), mRNA transcription readout; actives raise or lower the signal. An outline of the steps: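 Uses HepG2 liver cells transfected with cis-regulated reporters and measures mRNA 24 h post-dosing through RT-PCR, primer-extension labelling and capillary electrophoresis, with DMSO as negative control.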

Test [4] in a line: ATG_M_32_CIS: Attagene CIS-FACTORIAL HepG2 Assay for M32 Transcription Factor (Internal Marker) (AID 2282949).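 Note: background control marker of the multiplexed CIS panel rather than a real target.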 Conditions: HepG2 Attagene cis-factorial M32 reporter, mRNA; actives raise or lower the signal. An outline of the steps:
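Using DMSO as baseline, bidirectional curve fits were applied to reporter mRNA signals. These came from transiently transfected HepG2 cells exposed for 24 h, with RNA analysed by RT-PCR, FAM primer extension, HpaI digestion and CE.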

Test [5] in a line: ATG_M_06_CIS: Attagene CIS-FACTORIAL HepG2 Assay for M06 Transcription Factor (Internal Marker) (AID 2282950). Conditions: HepG2 Attagene CIS-FACTORIAL M06 internal marker reporter; actives raise or lower the signal. In short, it runs like this:
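HepG2 cells transiently transfected with cis-regulated multiple reporter transcription units were exposed to chemical for 24 h; reporter mRNA was quantified by RT-PCR, 6-FAM primer labelling, HpaI digestion and capillary electrophoresis, fitted bidirectionally against DMSO.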

For test [6], the target named is Hypoxia-inducible factor 1-alpha (Homo sapiens) (UniProt Q16665). Nature of the test: ATG_HIF1a_CIS: Attagene CIS-FACTORIAL HepG2 Assay for human Hypoxia Inducible Factor 1 (HIF1A) (AID 2282951). Particulars: HepG2 Attagene cis-factorial HIF1a reporter transcription; actives raise or lower the signal. In short, it runs like this:
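In this multiplexed cell assay, HepG2 cells bearing transfected cis reporters are dosed for 24 h and reporter mRNA is read by RT-PCR plus capillary electrophoresis; signal increases and decreases are both scored against DMSO.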

Test [7] deals with Hepatocyte nuclear factor 6 (Homo sapiens) (UniProt Q9UBC0). Description: ATG_HNF6_CIS: Attagene CIS-FACTORIAL HepG2 Assay for human Hepatocyte Nuclear Factor 6 (HNF6) (AID 2282952). Conditions: HepG2 Attagene cis-factorial HNF6 reporter transcription; actives raise or lower the signal. In short, it runs like this: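 Readout: fluorescent reporter-transcript fragments resolved by capillary electrophoresis after RT-PCR, reflecting endogenous factor activity in transfected HepG2. Exposure 24 h. Gain or loss of signal fitted bidirectionally against DMSO.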

Test [8] deals with Heat shock factor protein 1 (Homo sapiens) (UniProt Q00613). Nature of the test: ATG_HSE_CIS: Attagene CIS-FACTORIAL HepG2 Assay for human Heat Shock Transcription Factor 1 (HSE) (AID 2282953). Particulars: HepG2 HSE cis-reporter, Attagene RNA transcription; actives raise or lower the signal. In short, it runs like this:
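HepG2 cells transiently transfected with multiple reporter transcription units under cis-regulatory promoter control, measuring endogenous transcription factor activity. After 24 h chemical exposure, reporter mRNA quantified by RT-PCR, fluorescent labelling, HpaI digestion and capillary electrophoresis; bidirectional fit versus DMSO.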

Test [9] can be described thus: ATG_MRE_CIS: Attagene CIS-FACTORIAL HepG2 Assay for human Metal Responsive Element (MRE) (AID 2282954). Conditions: HepG2 MRE cis-reporter transcription, Attagene multiplex; actives raise or lower the signal. An outline of the steps:
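Readout: capillary electrophoresis of 6-FAM-labelled, HpaI-digested RT-PCR reporter products. System: HepG2 cells carrying transient multiplexed cis reporters, dosed 24 h. Analysis: bidirectional fit, DMSO baseline.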

In test [10] the target is Paired box protein Pax-6 (Homo sapiens) (UniProt P26367). Nature of the test: ATG_Pax6_CIS: Attagene CIS-FACTORIAL HepG2 Assay for human Paired Box 6 (PAX6) (AID 2282956). Particulars: HepG2 CIS-FACTORIAL PAX6 reporter transcription, RNA readout; actives raise or lower the signal. In short, it runs like this:
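DMSO-referenced bidirectional fits of reporter mRNA fluorescence; HepG2 with transient cis-promoter MRTUs, 24 h post-dose, RT-PCR plus capillary electrophoresis detection.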

Test [11] is described as follows: ATG_PXRE_CIS: Attagene CIS-FACTORIAL HepG2 Assay for human Pregnane X Receptor Element (PXRE) (AID 2282957). Particulars: HepG2 Attagene CIS-FACTORIAL PXRE reporter, mRNA; actives raise or lower the signal. In short, it runs like this:
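Read-out: fluorescence of reporter-specific RT-PCR products resolved by capillary electrophoresis, fitted bidirectionally relative to DMSO. Human HepG2 liver cells carried transfected cis-promoter reporter units and were exposed to chemicals for 24 h.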

The nature of test [12]: ATG_PPRE_CIS: Attagene CIS-FACTORIAL HepG2 Assay for human Peroxisome Proliferator-activated Response Element (PPRE) (AID 2282958). Particulars: HepG2 PPRE cis-element reporter, Attagene transcription factor profiling; actives raise or lower the signal. In short, it runs like this: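 Multiplexed reporter transcription units under cis-regulatory promoters were transfected into HepG2 cells to capture endogenous factor activity. A 24 h incubation preceded RNA isolation and fluorescent RT-PCR fragment analysis.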

Test [13] in a line: ATG_Sox_CIS: Attagene CIS-FACTORIAL HepG2 Assay for human SRY-box transcription factor (SOX) (AID 2282960). Conditions: HepG2 Attagene cis-factorial SOX reporter, mRNA; actives raise or lower the signal. An outline of the steps: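 After 24 h of chemical treatment, transfected HepG2 reporter cells are lysed for total RNA. Transcript levels come from RT-PCR with labelled primer extension and capillary electrophoresis, analysed bidirectionally versus DMSO.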

In test [14] the target is Transcription factor Sp1 (Homo sapiens) (UniProt P08047). Nature of the test: ATG_Sp1_CIS: Attagene CIS-FACTORIAL HepG2 Assay for human Specificity Protein 1 (Sp1) (AID 2282961). Conditions: HepG2 Sp1 cis-reporter transcription, actives raise or lower the signal. In short, it runs like this: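 Sp1-driven reporter mRNA, read as capillary electrophoresis fluorescence after RT-PCR, in transiently transfected HepG2 cells dosed for 24 h; signal change in either direction relative to DMSO.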

The nature of test [15]: ATG_SREBP_CIS: Attagene CIS-FACTORIAL HepG2 Assay for human Sterol Regulatory Element Binding (SREBP) (AID 2282962). Conditions: HepG2 Attagene cis-factorial SREBP reporter, mRNA; actives raise or lower the signal. In short, it runs like this:
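In this cis-format assay, HepG2 liver cells express reporters controlled by promoter elements responsive to native transcription factors. Exposure lasts 24 h; reporter mRNA fluorescence from capillary electrophoresis gives the signal, fitted bidirectionally against DMSO.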

For test [16], the target named is Signal transducer and activator of transcription 3 (Homo sapiens) (UniProt P40763). Nature of the test: ATG_STAT3_CIS: Attagene CIS-FACTORIAL HepG2 Assay for human Signal Transducer and Activator of Transcription 3 (STAT3) (AID 2282963). Conditions: HepG2, Attagene cis-factorial STAT3 reporter transcription; actives raise or lower the signal. An outline of the steps: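 Uses human liver HepG2 transiently carrying cis-regulated reporter transcription units. Following 24 h dosing, reporter mRNA induction was detected by RT-PCR and capillary electrophoresis, analysed bidirectionally versus DMSO.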

The nature of test [17]: ATG_TA_CIS: Attagene CIS-FACTORIAL HepG2 Assay for human TA Basal Promoter (AID 2282964). Conditions: HepG2 Attagene CIS-factorial TA basal promoter reporter; actives raise or lower the signal. An outline of the steps:
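HepG2 cells transiently transfected with multiplexed cis-promoter reporter units, dosed 24 h. Reporter mRNA measured by RT-PCR, 6-FAM labelling, HpaI digestion and capillary electrophoresis; bidirectional fit versus DMSO baseline, serving as background control.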

The nature of test [18]: ATG_GRE_CIS: Attagene CIS-FACTORIAL HepG2 Assay for human Glucocorticoid Response Elements (GRE) (AID 2282947). Conditions: HepG2 GRE cis-reporter, Attagene multiplex mRNA; actives raise or lower the signal. An outline of the steps: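 HepG2, transient cis-reporter transfection, 24 h. Reporter mRNA: RT-PCR then CE, fluorescence. Fit both directions vs DMSO.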
Test [19] is described as follows: ATG_PBREM_CIS: Attagene CIS-FACTORIAL HepG2 Assay for human Phenobarbital-responsive Enhancer Module (PBREM) (AID 2282955). Particulars: HepG2 PBREM cis-reporter, Attagene multiplexed transcription; actives raise or lower the signal. In short, it runs like this: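 After a 24 h incubation with test chemical, transfected HepG2 cells yield total RNA; reporter-specific RT-PCR products are fluorescently labelled, HpaI-digested and resolved by capillary electrophoresis against ROX size standards.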

Test [20] is described as follows: ATG_RORE_CIS: Attagene CIS-FACTORIAL HepG2 Assay for human RAR-related Orphan Receptor Element (RORE) (AID 2282959). Conditions: HepG2 Attagene cis-factorial RORE reporter, mRNA; actives raise or lower the signal. In short, it runs like this:
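Fluorescence intensity of reporter-specific cDNA fragments, separated by capillary electrophoresis, gives the signal. Source: HepG2 liver cells transiently transfected with cis-element reporters and exposed 24 h; DMSO-normalized bidirectional fit.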

Sequence of Bile acid receptor (Homo sapiens) (Q96RI1 whole entry, looked up): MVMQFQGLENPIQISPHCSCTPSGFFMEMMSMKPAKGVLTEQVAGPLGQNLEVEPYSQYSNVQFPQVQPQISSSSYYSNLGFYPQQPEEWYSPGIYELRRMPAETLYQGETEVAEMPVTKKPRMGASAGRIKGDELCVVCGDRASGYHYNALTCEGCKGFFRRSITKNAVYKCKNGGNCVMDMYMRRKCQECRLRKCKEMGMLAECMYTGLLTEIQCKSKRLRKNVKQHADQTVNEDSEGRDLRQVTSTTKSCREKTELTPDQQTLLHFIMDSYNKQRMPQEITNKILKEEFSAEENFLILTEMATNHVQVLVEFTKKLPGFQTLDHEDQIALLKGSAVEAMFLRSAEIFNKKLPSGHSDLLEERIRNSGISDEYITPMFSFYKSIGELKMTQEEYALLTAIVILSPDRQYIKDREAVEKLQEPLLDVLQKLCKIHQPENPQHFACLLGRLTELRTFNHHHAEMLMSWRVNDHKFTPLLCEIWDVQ
Sequence of Heat shock factor protein 1 (Homo sapiens) (Q00613 whole entry, looked up): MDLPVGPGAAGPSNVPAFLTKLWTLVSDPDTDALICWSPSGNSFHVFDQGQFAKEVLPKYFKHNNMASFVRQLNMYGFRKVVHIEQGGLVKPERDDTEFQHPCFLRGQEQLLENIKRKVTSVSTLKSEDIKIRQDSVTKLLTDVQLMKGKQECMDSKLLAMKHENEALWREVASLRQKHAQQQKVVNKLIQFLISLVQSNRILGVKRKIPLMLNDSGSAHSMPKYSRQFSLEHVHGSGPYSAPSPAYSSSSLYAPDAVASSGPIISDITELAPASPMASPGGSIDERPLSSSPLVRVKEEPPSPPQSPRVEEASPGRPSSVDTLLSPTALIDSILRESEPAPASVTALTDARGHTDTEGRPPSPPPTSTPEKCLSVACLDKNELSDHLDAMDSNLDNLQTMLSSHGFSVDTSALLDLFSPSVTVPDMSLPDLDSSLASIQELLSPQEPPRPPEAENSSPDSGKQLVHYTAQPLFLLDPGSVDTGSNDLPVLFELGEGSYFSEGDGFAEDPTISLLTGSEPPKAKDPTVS
Sequence of Hepatocyte nuclear factor 6 (Homo sapiens) (Q9UBC0 whole entry, looked up, the tested form may be a part): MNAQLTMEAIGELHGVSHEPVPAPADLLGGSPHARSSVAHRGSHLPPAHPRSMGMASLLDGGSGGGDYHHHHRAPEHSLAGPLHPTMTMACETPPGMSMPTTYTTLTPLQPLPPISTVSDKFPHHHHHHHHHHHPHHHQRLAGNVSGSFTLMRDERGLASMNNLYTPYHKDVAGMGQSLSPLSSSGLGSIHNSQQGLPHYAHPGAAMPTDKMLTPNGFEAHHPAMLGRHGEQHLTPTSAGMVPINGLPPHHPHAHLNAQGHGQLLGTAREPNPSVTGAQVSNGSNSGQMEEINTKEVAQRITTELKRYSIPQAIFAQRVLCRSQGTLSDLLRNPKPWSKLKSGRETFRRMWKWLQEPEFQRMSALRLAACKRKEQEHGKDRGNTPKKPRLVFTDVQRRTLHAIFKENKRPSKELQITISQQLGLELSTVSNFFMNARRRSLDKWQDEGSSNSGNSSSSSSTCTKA
Sequence of Signal transducer and activator of transcription 3 (Homo sapiens) (P40763 whole entry, looked up): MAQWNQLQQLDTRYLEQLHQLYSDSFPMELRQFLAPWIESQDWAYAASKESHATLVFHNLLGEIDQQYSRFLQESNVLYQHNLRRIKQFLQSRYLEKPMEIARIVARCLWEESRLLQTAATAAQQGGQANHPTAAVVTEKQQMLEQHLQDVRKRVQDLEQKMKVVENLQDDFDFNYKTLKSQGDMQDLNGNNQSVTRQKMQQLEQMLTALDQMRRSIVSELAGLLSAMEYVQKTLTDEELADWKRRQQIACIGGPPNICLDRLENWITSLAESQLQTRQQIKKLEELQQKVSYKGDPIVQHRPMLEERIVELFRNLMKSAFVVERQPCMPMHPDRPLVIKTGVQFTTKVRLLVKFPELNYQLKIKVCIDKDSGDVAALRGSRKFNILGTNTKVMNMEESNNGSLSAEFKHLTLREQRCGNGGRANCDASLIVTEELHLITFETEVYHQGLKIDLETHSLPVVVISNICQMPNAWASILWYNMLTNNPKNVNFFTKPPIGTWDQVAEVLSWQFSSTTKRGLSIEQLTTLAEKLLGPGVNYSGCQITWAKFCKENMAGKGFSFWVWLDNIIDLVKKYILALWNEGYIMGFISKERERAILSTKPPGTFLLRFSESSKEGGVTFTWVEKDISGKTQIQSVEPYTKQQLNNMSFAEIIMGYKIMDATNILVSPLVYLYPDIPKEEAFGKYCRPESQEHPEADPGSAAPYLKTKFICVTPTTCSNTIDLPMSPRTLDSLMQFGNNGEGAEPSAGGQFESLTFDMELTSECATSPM
Sequence of Paired box protein Pax-6 (Homo sapiens) (P26367 whole entry, looked up): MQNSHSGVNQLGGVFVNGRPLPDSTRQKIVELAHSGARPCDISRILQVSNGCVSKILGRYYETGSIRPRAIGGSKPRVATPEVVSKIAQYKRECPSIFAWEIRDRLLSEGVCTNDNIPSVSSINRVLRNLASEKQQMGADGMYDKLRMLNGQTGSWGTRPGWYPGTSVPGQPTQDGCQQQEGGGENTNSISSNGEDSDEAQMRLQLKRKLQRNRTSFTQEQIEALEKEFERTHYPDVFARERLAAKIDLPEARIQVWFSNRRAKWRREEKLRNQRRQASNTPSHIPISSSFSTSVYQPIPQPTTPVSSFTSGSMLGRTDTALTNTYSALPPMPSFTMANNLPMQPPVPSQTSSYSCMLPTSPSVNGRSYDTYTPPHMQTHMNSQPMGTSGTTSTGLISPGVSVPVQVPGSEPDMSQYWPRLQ
Sequence of Transcription factor Sp1 (Homo sapiens) (P08047 whole entry, looked up): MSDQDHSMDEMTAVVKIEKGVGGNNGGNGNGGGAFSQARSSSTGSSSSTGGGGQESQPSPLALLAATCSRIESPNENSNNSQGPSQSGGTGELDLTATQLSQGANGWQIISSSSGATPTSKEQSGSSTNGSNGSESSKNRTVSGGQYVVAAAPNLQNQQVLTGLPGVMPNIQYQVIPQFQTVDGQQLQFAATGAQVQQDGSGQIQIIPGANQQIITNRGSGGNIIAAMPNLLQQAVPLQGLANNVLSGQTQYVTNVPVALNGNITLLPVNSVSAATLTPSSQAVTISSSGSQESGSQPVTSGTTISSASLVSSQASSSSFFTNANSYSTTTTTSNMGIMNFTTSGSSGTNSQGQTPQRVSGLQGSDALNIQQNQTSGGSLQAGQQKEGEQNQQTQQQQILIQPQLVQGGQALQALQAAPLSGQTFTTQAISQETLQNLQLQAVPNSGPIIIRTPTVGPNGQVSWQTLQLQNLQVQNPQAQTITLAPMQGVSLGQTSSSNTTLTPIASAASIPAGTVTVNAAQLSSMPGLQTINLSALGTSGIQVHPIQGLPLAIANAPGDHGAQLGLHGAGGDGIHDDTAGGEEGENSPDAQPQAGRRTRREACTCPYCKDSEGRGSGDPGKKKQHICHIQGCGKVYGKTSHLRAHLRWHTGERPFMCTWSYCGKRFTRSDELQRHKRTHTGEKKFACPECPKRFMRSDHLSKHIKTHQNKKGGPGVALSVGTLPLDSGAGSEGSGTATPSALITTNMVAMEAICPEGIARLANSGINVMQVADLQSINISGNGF
Sequence of Hypoxia-inducible factor 1-alpha (Homo sapiens) (Q16665 whole entry, looked up): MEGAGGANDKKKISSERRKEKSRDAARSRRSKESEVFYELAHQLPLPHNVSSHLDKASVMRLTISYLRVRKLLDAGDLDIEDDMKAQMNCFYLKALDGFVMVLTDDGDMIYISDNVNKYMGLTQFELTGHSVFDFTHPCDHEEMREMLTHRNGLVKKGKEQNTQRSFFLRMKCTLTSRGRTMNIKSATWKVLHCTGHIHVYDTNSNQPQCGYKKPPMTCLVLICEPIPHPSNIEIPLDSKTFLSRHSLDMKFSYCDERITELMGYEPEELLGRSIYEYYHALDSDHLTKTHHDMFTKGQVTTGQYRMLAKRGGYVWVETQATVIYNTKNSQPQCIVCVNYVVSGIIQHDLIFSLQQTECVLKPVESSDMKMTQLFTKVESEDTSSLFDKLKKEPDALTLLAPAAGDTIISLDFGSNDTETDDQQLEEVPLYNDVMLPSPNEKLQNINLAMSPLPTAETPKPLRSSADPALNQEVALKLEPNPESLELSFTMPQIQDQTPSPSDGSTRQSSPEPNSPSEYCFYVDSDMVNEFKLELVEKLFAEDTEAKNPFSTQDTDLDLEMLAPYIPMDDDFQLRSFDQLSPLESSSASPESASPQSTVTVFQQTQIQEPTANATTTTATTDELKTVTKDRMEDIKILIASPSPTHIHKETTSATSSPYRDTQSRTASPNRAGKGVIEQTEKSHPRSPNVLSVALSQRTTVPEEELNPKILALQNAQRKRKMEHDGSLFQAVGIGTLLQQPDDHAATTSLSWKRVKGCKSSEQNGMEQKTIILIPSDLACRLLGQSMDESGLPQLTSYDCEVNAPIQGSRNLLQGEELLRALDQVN

`CC1=CC[C@@H](C(C)(C)O)CC1`: the molecule was classed as inactive in test [1], in test [2], in test [3], in [4], in test [5] and in test [6]. The molecule was called inactive in [7], in [8], in test [9], in test [10], in [11] and in test [12]. The molecule was classed as inactive in test [13], in [14], in test [15], in [16] and in test [17].

As to `CC1=C(C=O)C(C)(C)CCC1`, the call in [1], in test [2], in [18], in [3], in [4] and in test [5] was inactive. The call in [7], in test [8], in test [9], in test [19], in [10] and in test [12] was inactive. The molecule was classed as inactive in [20], in test [13], in test [14], in [15], in test [16] and in test [17]. In test [11], the AC50 was 1.75 µM (active).

With `CN1CCc2cccc3c2[C@H]1Cc1ccc(O)c(O)c1-3`, the molecule was called inactive in [1], in test [2], in test [18], in test [4], in test [5] and in test [7]. For the same molecule, the outcome in [8], in test [9], in [19], in [10], in test [13] and in [16] was inactive. Also, the molecule was called inactive in test [17]. Besides, the results for the AC50 in test [3], in test [11] and in test [15] were 13.3 µM (active), 1.26 µM (active) and 13.3 µM (active), respectively.

Take `CCC(=O)OCC=Cc1ccccc1`: the call in [1], in test [2], in test [18], in [4], in test [5] and in test [6] was inactive. Also, the result in test [8], in [9], in test [19], in test [10], in test [12] and in test [20] was inactive. Besides, the molecule was classed as inactive in test [13], in test [14], in test [15] and in test [17]. Moreover, the AC50 in [11] is 33.1 µM (active).

What is called AC50 is the midpoint of the concentration-response curve, whichever way the signal moves.
